# Assay outcomes deposited in PubChem BioAssay by several laboratories.
# An excerpt weighted towards active compounds, which were near 1.2% of everything screened.
# Shn3 inh set2: inhibitors of Schnurri-3 3'UTR reporter in osteoblasts; AID 588674; Clone20 osteoblast Shn3 3'UTR firefly luciferase, 24 h; 360,000 compounds, 0.52% hits; inhibition, % at 12.5 µM;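 active = mean inhibition of at least 75% with every replicate also reaching 75%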;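 also: 0% = median of neutral control wells and 100% = pilot-screen positive control compound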
# NR5A2 inv ag: NR5A2 inverse agonism in reporter assay. O00482. HEK293T StAR-luciferase reporter, LRH-1 transfected, 24 h. inhibition, % at 3.6 µM. 360,000 compounds, 0.13% hits. AID 602396;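 active = inhibition above the mean inhibition of all tested compounds plus 3 SD, cut at about 73% in these data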;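 also: 0% = DMSO wells and 100% = reporter-only cells lacking LRH-1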
# NCOA1 inh: inhibitors of human steroid receptor coactivator 1 (SRC1). HEK293 GAL4-SRC1 luciferase reporter, luminescence. 360,000 compounds, 0.12% hits. inhibition, % at 3.6 µM. AID 588354. Q15788;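 active = inhibition above the campaign mean plus 3 SD, with each screening campaign given its own cutoff, cut at about 60% in these data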;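 also: 0% = DMSO treated cells and 100% = gossypol at 36 µM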
# NCOA2 inhibitor: human SRC2 (NCOA2) inhibition; 370,000 compounds, 0.17% hits; inhibition, % at 9 µM; Q15596; HEK293 GAL4-SRC2 luciferase reporter, luminescence;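 active = inhibition above the mean inhibition of all tested compounds plus 3 SD, set per campaign, cut at about 52% in these data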;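 also: 0% = DMSO treated cells and 100% = cells given Gossypol at 36 µM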
# EBV LMP1 NFkB: Epstein-Barr LMP1 NF-kappaB reporter inhibition; AID 504558; inhibition, % at 12.5 µM; LMP1-induced NF-kappaB luciferase reporter cells, luminescence; 350,000 compounds, 0.69% hits; in the data active = inhibition above about 41%;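 also: 0% = neutral control wells and 100% = reference inhibitor control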
# SRC3 inh: inhibits human SRC3 coactivator | AID 588352 | 360,000 compounds, 0.17% hits | HEK293 GAL4-SRC3 luciferase reporter, luminescence | inhibition, % at 3.6 µM | Q9Y6Q9;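 active = inhibition above a per-campaign cutoff, the mean of all compounds plus 3 SD, cut at about 60% in these data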;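 also: 0% = DMSO-treated cells and 100% = gossypol-treated cells at 36 µM; higher means less SRC3-driven luciferase light from the GAL4 reporter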
# Starred values were filed as active, the others as inactive; u = inconclusive; x = not tested or not shown.
SMILES,Shn3 inh set2,NR5A2 inv ag,NCOA1 inh,NCOA2 inhibitor,EBV LMP1 NFkB,SRC3 inh
O=C(/C=C/c1ccc(Cl)cc1)c1ccc([N+](=O)[O-])o1,96.9*,-5.4,-3.5,-6.3,2.1,2.8
COc1ccc(N2CCN(C(=O)c3ccc(CNS(=O)(=O)c4ccc(C)cc4)cc3)CC2)cc1,23.1,-14.1,3.7,14.4,19.3,4.2
C#CCN1CC(N(C)CCOC(=O)CCCc2ccccc2)CS1(=O)=O (stereo unspecified),x,x,x,-25.0,x,x
N/C(=N\OCc1ccc([N+](=O)[O-])cc1)c1ccccn1,x,x,x,x,72.9*,x
CCN(CC)S(=O)(=O)c1cc(NC(=O)CNc2cccc(S(=O)(=O)N3CCCC3)c2)ccc1C,91.4*,41.8,30.5,x,24.9,3.0
CC(=O)Nc1c(C(=O)N2CCCCCC2)cnn1-c1ccccc1,32.2,-4.3,4.2,-15.3,79.5*,-7.6
CC(C)(C)c1ccc(Oc2ccc(N)cn2)cc1,38.8,15.6,26.7,85.8*,x,52.9
O=C(O)CCC(=O)c1ccc2c(c1)OCCO2,-9.2,-10.8,-0.1,-38.4,-2.8,-0.7
COc1ccc(Oc2nc(-c3ccccn3)ncc2OC)cc1,5.5,-6.2,-10.3,-5.6,8.7,21.4
CCN(CC)c1ccc2nc3ccccc3[n+](CC)c2c1,19.6,76.2*,62.6*,x,1.3,67.8*
COc1ccc(C(=O)Nc2ccc(N3CCCC3)cc2)cc1,2.4,-31.2,-7.5,-8.8,10.8,-21.9
COc1cc(C(=O)OCn2nnc3ccccc3c2=O)cc(OC)c1OC,1.0,9.2,-14.8,-21.5,3.5,13.4
O=c1oc2ccccc2cc1-c1cn2ccccc2n1,u,-8.9,6.6,27.5,68.1*,20.5
Cc1ccc(SCc2[nH]nc3c2C(c2ccc(C)o2)C(C#N)=C(N)O3)cc1 (stereo unspecified),-12.6,-6.6,-26.4,1.5,66.3*,13.7
NC(=O)CC(NC(=O)c1ccccc1)c1ccc(N2CCCCCCC2)c([N+](=O)[O-])c1 (stereo unspecified),59.3,17.6,-2.7,-2.3,34.7,-3.0
CC[n+]1c(/C=C/Nc2ccccc2)sc2ccccc21,91.7*,-12.2,9.0,19.7,5.5,5.8
Cc1cc(/C=N/n2cnnc2)c(C)n1-c1ccc(Cl)cc1,-1.3,26.4,18.2,4.1,3.3,20.4
O=[N+]([O-])c1nn(-c2ccc3c(c2)OCCO3)n(O)c1=Nc1ccc(Cl)cc1,47.2,20.1,37.3,51.7,57.6*,47.6
COCCCN1C(=O)[C@H](CC(=O)NCC2CCCCC2)[C@]2(C(=O)OC)CCCCC=C12,x,x,x,11.5,x,x
Cc1ccc(-c2cc(-c3nnc(SCC(=O)Nc4nccs4)n3N)[nH]n2)cc1,x,x,x,-47.8,x,x
COC(=O)[C@]1(CNC(C)=O)CC(=O)N(Cc2ccc(Cl)cc2)[C@@H]1c1ccc(OC)cc1,x,x,x,10.6,x,x
O=C(O)COc1ccc(-c2nccc(-c3ccccn3)n2)cc1,20.9,10.4,9.9,67.1*,11.2,9.8
CNc1c(C(=O)O)ccc2c1C(=O)c1ccccc1C2=O,-0.3,18.4,3.5,-12.6,6.5,19.1
COc1ccc(N(C)C(=O)c2ccc3snnc3c2)cc1,86.8*,5.6,2.2,-2.4,-5.2,-19.7
CN(C(=O)C1CCN(c2cncnc2)CC1)C1CCCCC1,x,x,x,9.5,x,x
SMILES,Shn3 inh set2,NR5A2 inv ag,NCOA1 inh,NCOA2 inhibitor,EBV LMP1 NFkB,SRC3 inh
COc1cccc(CNc2nc(NCC3CC3)nc3ccsc23)c1,85.8*,23.6,16.7,6.1,x,3.7
COc1ccc(CC(=O)NCCc2cnc[nH]2)cc1,3.0,5.3,-9.7,6.7,2.9,-3.8
CCCCN=C1NN=C(c2ccc3c(c2)OCCO3)CS1,-9.0,-88.2,-63.2,-75.9,19.8,-48.0
Cc1cc(/C=N/n2cnnc2)c(C)n1-c1ccc(OCc2ccc(Cl)cc2Cl)cc1,98.1*,72.6,30.9,x,30.8,46.3
O=C(N[C@@H]1C/C=C\C[C@H](CC(=O)N(CCO)Cc2ccccc2)C(=O)NC[C@@H](c2ccccc2)OC1=O)OCC1c2ccccc2-c2ccccc21,89.6*,-15.6,-2.6,25.1,-1.8,-3.5
CCCOc1ccc2cc(-c3ccccn3)c(=O)oc2c1,59.7,-43.3,-45.2,31.7,60.5*,-11.8
CC1=C(C(=O)OCc2ccc3c(c2)OCO3)C(c2ccc(F)cc2)NC(=O)N1 (stereo unspecified),7.0,60.4,73.8*,43.9,79.3*,60.8
O=C(Oc1ccc2ccccc2c1)c1ccco1,-5.9,-4.8,-8.9,9.9,0.6,-9.6
